# Reference: the supplement of paper PMC4466140
# Legend:
# Test in all cases: SPOT peptide array binding signal intensity (averaged, normalized) (arbitrary units (background-subtracted, floor 0; scale differs between SH3 domains)); higher = stronger binding of the SH3 domain to the peptide
# AgAbp1 = target: AgAbp1
# Procedure, shortened: (§1)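 E. coli BL21(DE3) was used to express GST-fused SH3 domains from four yeast species, which were then purified on glutathione Sepharose. These were incubated at 10 μg/ml in TBS-based blocking buffer overnight at 4°C on cellulose membranes carrying synthetic 15-mer peptides, in which cysteines were replaced by serines. Binding signal is the replicate average of normalized, background-subtracted spot intensity, in arbitrary units that differ between domains.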
# AgBbc1 = target: AgBbc1
# Procedure, shortened: as §1
# AgBem1-D1 = target: AgBem1-D1
# Procedure, shortened: as §1
# AgBzz1-D1 = target: AgBzz1-D1
# Procedure, shortened: as §1
# AgBzz1-D2 = target: AgBzz1-D2
# Procedure, shortened: as §1
# AgCyk3 = target: AgCyk3
# Procedure, shortened: as §1
# AgFus1 = target: AgFus1
# Procedure, shortened: as §1
# AgHof1 = target: AgHof1
# Procedure, shortened: as §1
# AgHse1 = target: AgHse1
# Procedure, shortened: as §1
# AgLsb1 = target: AgLsb1
# Procedure, shortened: as §1
# AgLsb4 = target: AgLsb4
# Procedure, shortened: as §1
# AgMyo5 = target: AgMyo5
# Procedure, shortened: as §1
# AgNbp2 = target: AgNbp2
# Procedure, shortened: as §1
# AgRvs167 = target: AgRvs167
# Procedure, shortened: as §1
# AgSho1 = target: AgSho1
# Procedure, shortened: as §1
# AgSla1-D1-D2 = target: AgSla1-D1-D2
# Procedure, shortened: as §1
# AgSla1-D3 = target: AgSla1-D3
# Procedure, shortened: as §1
# CaAbp1-D1 = target: CaAbp1-D1
# Procedure, shortened: as §1
# CaAbp1-D2 = target: CaAbp1-D2
# Procedure, shortened: as §1
# CaBbc1 = target: CaBbc1
# Procedure, shortened: as §1
# CaBem1-D1 = target: CaBem1-D1
# Procedure, shortened: as §1
# CaBzz1-D1 = target: CaBzz1-D1
# Procedure, shortened: as §1
# CaBzz1-D2 = target: CaBzz1-D2
# Procedure, shortened: as §1
# CaCyk3 = target: CaCyk3
# Procedure, shortened: as §1
# CaFus1 = target: CaFus1
# Procedure, shortened: as §1
# CaHof1 = target: CaHof1
# Procedure, shortened: as §1
# CaHse1 = target: CaHse1
# Procedure, shortened: as §1
# CaLsb1 = target: CaLsb1
# Procedure, shortened: as §1
# CaLsb4 = target: CaLsb4
# Procedure, shortened: as §1
# CaMyo5 = target: CaMyo5
# Procedure, shortened: as §1
# CaNbp2 = target: CaNbp2
# Procedure, shortened: as §1
# CaRvs167 = target: CaRvs167
# Procedure, shortened: as §1
# CaRvs167-3 = target: CaRvs167-3
# Procedure, shortened: as §1
# CaSho1 = target: CaSho1
# Procedure, shortened: as §1
# CaSla1-D1-D2 = target: CaSla1-D1-D2
# Procedure, shortened: as §1
# CaSla1-D3 = target: CaSla1-D3
# Procedure, shortened: as §1
# ScAbp1 = target: ScAbp1
# Procedure, shortened: as §1
# ScBbc1 = target: ScBbc1
# Procedure, shortened: as §1
# ScBem1-D1 = target: ScBem1-D1
# Procedure, shortened: as §1
# ScBzz1-D1 = target: ScBzz1-D1
# Procedure, shortened: as §1
# ScBzz1-D2 = target: ScBzz1-D2
# Procedure, shortened: as §1
# ScCyk3 = target: ScCyk3
# Procedure, shortened: as §1
# ScFus1 = target: ScFus1
# Procedure, shortened: as §1
# ScHof1 = target: ScHof1
# Procedure, shortened: as §1
# ScHse1 = target: ScHse1
# Procedure, shortened: as §1
# ScLsb1 = target: ScLsb1
# Procedure, shortened: as §1
# ScLsb2 = target: ScLsb2
# Procedure, shortened: as §1
# ScLsb3 = target: ScLsb3
# Procedure, shortened: as §1
# ScLsb4 = target: ScLsb4
# Procedure, shortened: as §1
# ScMyo3 = target: ScMyo3
# Procedure, shortened: as §1
# ScMyo5 = target: ScMyo5
# Procedure, shortened: as §1
# ScNbp2 = target: ScNbp2
# Procedure, shortened: as §1
# ScPex13 = target: ScPex13
# Procedure, shortened: as §1
# ScRvs167 = target: ScRvs167
# Procedure, shortened: as §1
# ScSho1 = target: ScSho1
# Procedure, shortened: as §1
# ScSla1-D1-D2 = target: ScSla1-D1-D2
# Procedure, shortened: as §1
# ScSla1-D3 = target: ScSla1-D3
# Procedure, shortened: as §1
# SpAbp1-D1 = target: SpAbp1-D1
# Procedure, shortened: as §1
# SpBbc1 = target: SpBbc1
# Procedure, shortened: as §1
# SpBzz1-D1 = target: SpBzz1-D1
# Procedure, shortened: as §1
# SpBzz1-D2 = target: SpBzz1-D2
# Procedure, shortened: as §1
# SpCyk3 = target: SpCyk3
# Procedure, shortened: as §1
# SpHof1 = target: SpHof1
# Procedure, shortened: as §1
# SpHof1-2 = target: SpHof1-2
# Procedure, shortened: as §1
# SpHof1-3 = target: SpHof1-3
# Procedure, shortened: as §1
# SpHse1 = target: SpHse1
# Procedure, shortened: as §1
# SpLsb1 = target: SpLsb1
# Procedure, shortened: as §1
# SpLsb4 = target: SpLsb4
# Procedure, shortened: as §1
# SpMyo1 = target: SpMyo1
# Procedure, shortened: as §1
# SpNbp2 = target: SpNbp2
# Procedure, shortened: as §1
# SpPex13 = target: SpPex13
# Procedure, shortened: as §1
# SpRvs167 = target: SpRvs167
# Procedure, shortened: as §1
# SpSla1-D1-D2 = target: SpSla1-D1-D2
# Procedure, shortened: as §1
# SpSla1-D3 = target: SpSla1-D3
# Procedure, shortened: as §1
binder,measurement,setting,value
SLSRRRFSLPSMPNV,SPOT peptide array binding signal intensity,AgAbp1,83.5
same,SPOT peptide array binding signal intensity,AgBbc1,114
same,SPOT peptide array binding signal intensity,AgBem1-D1,418
same,SPOT peptide array binding signal intensity,AgBzz1-D1,44.5
same,SPOT peptide array binding signal intensity,AgBzz1-D2,72.5
same,SPOT peptide array binding signal intensity,AgCyk3,6.5
same,SPOT peptide array binding signal intensity,AgFus1,404
same,SPOT peptide array binding signal intensity,AgHof1,158
same,SPOT peptide array binding signal intensity,AgHse1,1010
same,SPOT peptide array binding signal intensity,AgLsb1,1240
same,SPOT peptide array binding signal intensity,AgLsb4,41.5
same,SPOT peptide array binding signal intensity,AgMyo5,3
same,SPOT peptide array binding signal intensity,AgNbp2,97.5
same,SPOT peptide array binding signal intensity,AgRvs167,5
same,SPOT peptide array binding signal intensity,AgSho1,28
same,SPOT peptide array binding signal intensity,AgSla1-D1-D2,60
same,SPOT peptide array binding signal intensity,AgSla1-D3,6
same,SPOT peptide array binding signal intensity,CaAbp1-D1,872
same,SPOT peptide array binding signal intensity,CaAbp1-D2,370
same,SPOT peptide array binding signal intensity,CaBbc1,471
same,SPOT peptide array binding signal intensity,CaBem1-D1,112
same,SPOT peptide array binding signal intensity,CaBzz1-D1,183
same,SPOT peptide array binding signal intensity,CaBzz1-D2,189
same,SPOT peptide array binding signal intensity,CaCyk3,87.5
same,SPOT peptide array binding signal intensity,CaFus1,1080
same,SPOT peptide array binding signal intensity,CaHof1,0.5
same,SPOT peptide array binding signal intensity,CaHse1,62.8
same,SPOT peptide array binding signal intensity,CaLsb1,13
same,SPOT peptide array binding signal intensity,CaLsb4,52.5
same,SPOT peptide array binding signal intensity,CaMyo5,14.5
same,SPOT peptide array binding signal intensity,CaNbp2,282
same,SPOT peptide array binding signal intensity,CaRvs167,27
same,SPOT peptide array binding signal intensity,CaRvs167-3,152
same,SPOT peptide array binding signal intensity,CaSho1,477
same,SPOT peptide array binding signal intensity,CaSla1-D1-D2,471
same,SPOT peptide array binding signal intensity,CaSla1-D3,133
same,SPOT peptide array binding signal intensity,ScAbp1,94
same,SPOT peptide array binding signal intensity,ScBbc1,26.5
same,SPOT peptide array binding signal intensity,ScBem1-D1,28
same,SPOT peptide array binding signal intensity,ScBzz1-D1,54
same,SPOT peptide array binding signal intensity,ScBzz1-D2,29.5
same,SPOT peptide array binding signal intensity,ScCyk3,192
same,SPOT peptide array binding signal intensity,ScFus1,256
same,SPOT peptide array binding signal intensity,ScHof1,3
same,SPOT peptide array binding signal intensity,ScHse1,1590
same,SPOT peptide array binding signal intensity,ScLsb1,348
same,SPOT peptide array binding signal intensity,ScLsb2,42
same,SPOT peptide array binding signal intensity,ScLsb3,181
same,SPOT peptide array binding signal intensity,ScLsb4,9.5
same,SPOT peptide array binding signal intensity,ScMyo3,9.5
same,SPOT peptide array binding signal intensity,ScMyo5,9.25
same,SPOT peptide array binding signal intensity,ScNbp2,350
same,SPOT peptide array binding signal intensity,ScPex13,38
same,SPOT peptide array binding signal intensity,ScRvs167,37.3
same,SPOT peptide array binding signal intensity,ScSho1,743
same,SPOT peptide array binding signal intensity,ScSla1-D1-D2,636
same,SPOT peptide array binding signal intensity,ScSla1-D3,97.8
same,SPOT peptide array binding signal intensity,SpAbp1-D1,416
same,SPOT peptide array binding signal intensity,SpBbc1,8
same,SPOT peptide array binding signal intensity,SpBzz1-D1,311
same,SPOT peptide array binding signal intensity,SpBzz1-D2,1.75
same,SPOT peptide array binding signal intensity,SpCyk3,18
same,SPOT peptide array binding signal intensity,SpHof1,248
same,SPOT peptide array binding signal intensity,SpHof1-2,58.5
same,SPOT peptide array binding signal intensity,SpHof1-3,440
same,SPOT peptide array binding signal intensity,SpHse1,662
same,SPOT peptide array binding signal intensity,SpLsb1,270
same,SPOT peptide array binding signal intensity,SpLsb4,106
same,SPOT peptide array binding signal intensity,SpMyo1,15.5
same,SPOT peptide array binding signal intensity,SpNbp2,235
same,SPOT peptide array binding signal intensity,SpPex13,49
same,SPOT peptide array binding signal intensity,SpRvs167,14
same,SPOT peptide array binding signal intensity,SpSla1-D1-D2,5
same,SPOT peptide array binding signal intensity,SpSla1-D3,19
